The values that follow come from ChEMBL document CHEMBL4513216, “Probing the Open Global Health Chemical Diversity Library for Multistage-Active Starting Points for Next-Generation Antimalarials” (ACS Infect Dis, 2020).

The whole screen tested about 65,000 compounds, of which about 2,100 (3.2%) showed an effect of 50% or more. The median lay at about -52%. For the sample, strong results were picked, then their nearest neighbours and some compounds at random.

The test has as its system Plasmodium falciparum. As to the kind of experiment: Screen against P. falciparum Asexual Blood Stage (ABS), at 5uM. The test is classed as functional, Dd2. Conditions: tested at 5 uM.
Regarding `O=C(CO)N1CCC(F)(F)C2(CCN(c3ccccc3)C2)C1` (stereo not drawn), the INHIBITION was -30.5%.

For the molecule `CNS(=O)(=O)c1cccc(C(C)NCc2nccn2C(C)C)c1` (stereo not drawn), the INHIBITION is given as -9.39%.

On to `CC(C)(O)CSCCNCc1ccc(Cl)c2cccnc12`, for which the INHIBITION came to 67.7%.

For `N[C@H]1CN(S(=O)(=O)Cc2ccccc2)C[C@@H]1C1CC1`, the INHIBITION is given as 55.5%.

For `C/C(NC(=O)c1ccco1)=C1/C(=O)C[C@@H]2[C@H]1C2(C)C`, the INHIBITION is listed as -86.3%.

For `CCOc1ccc(NC(=O)NCCS(=O)(=O)CC)cc1C`, the INHIBITION is recorded as 4.65%.

As for `COc1ccccc1CC1CCCN(CC(=O)NC2CC2)C1` (stereo not drawn), the INHIBITION was determined as 16.1%.

Turning to `Fc1ccc(CNCC2Cn3nncc3CO2)cc1` (stereo not drawn), the INHIBITION was found to be -21.1%.

For the molecule `COc1cccc(CNc2ccc(F)c(Cl)c2)c1O`, the INHIBITION is recorded as -117%.

Regarding `Cc1ccc(C(=O)N2CCCC(c3cc(C(F)(F)F)[nH]n3)C2)o1` (stereo not drawn), the INHIBITION is -50.8%.

For the molecule `Cn1cc(CNCCn2cccn2)c(-c2cccnc2)n1`, the INHIBITION was -42%.

As to `O=S(=O)(Cc1ccccc1F)NCCCN1CCCCC1`, the INHIBITION is listed as 19.9%.

Regarding `c1cnc2c(c1)cc([C@H]1CCCO1)n2CCN1CCCC1`, the INHIBITION is 21.4%.

Consider `CN1CCN(c2cc(Sc3cccs3)nc(N)n2)CC1CCO` (stereo not drawn), for which the INHIBITION was -77.1%.

As for `CN(C)CCn1ccnc1C1CCCN(c2nccc3ccccc23)C1` (stereo not drawn), the INHIBITION is reported as 57.4%.

Consider `Cn1cnc2c1C(COCc1cccnc1)N(Cc1ccccc1)CC2` (stereo not drawn), for which the INHIBITION is 23.7%.

Regarding `C=Cn1ncc(CN2C[C@@H]3CCCN3C[C@@H]2Cc2ccccc2)c1C`, the INHIBITION was 25.8%.

As to `COc1ccc(CN2C[C@H]3CN(c4ccsc4)C(=O)[C@H]3C2)cc1`, the INHIBITION is given as -68.6%.

For the molecule `Cc1csc(NC(=O)c2cnc(C3CCCN(C)C3)cn2)n1` (stereo not drawn), the INHIBITION is reported as -212%.

Regarding `O=C(CCn1cccn1)NCCOc1ncc(Cl)cc1Cl`, the INHIBITION is reported as 18.7%.

With `CN1CCN(C(CNC(=O)CCn2cccn2)c2cccs2)CC1` (stereo not drawn), the INHIBITION is given as -29.5%.

As for `COCC(NC(=O)c1cn(-c2cccc(Cl)c2F)nn1)C1CC1` (stereo not drawn), the INHIBITION is on record as -24.2%.

In the case of `c1ccc(CN2CCC3(CC2)CN(c2ccccn2)CCO3)nc1`, the INHIBITION is reported as -67.1%.

In the case of `COc1ccc(C(C)N(C)Cc2nc3c(cnn3C)c(=O)[nH]2)cc1` (stereo not drawn), the INHIBITION was determined as 57.6%.

Take `Cc1cc(C(=O)NCCN2CCCC(C)C2)nn1C` (stereo not drawn): the INHIBITION is reported as -67.5%.

Take `COCC1Cn2nnc(-c3cnn(C)c3)c2CN1Cc1ccco1` (stereo not drawn): the INHIBITION is on record as -88.9%.

Regarding `O=C(O)c1cc(-c2ccn(CC3CC3)n2)n2ccccc12`, the INHIBITION was -74.2%.

As for `Cc1cc(C(=O)Nc2ccc3oc(=O)n(CCN(C)C)c3c2)c(C)o1`, the INHIBITION was 8.61%.

Turning to `O=C(COc1ccccc1)N1C[C@@H]2COC[C@]2(COc2cccnc2)C1`, the INHIBITION is on record as -110%.

In the case of `CCN1CCC(NC(=O)c2ccc(F)cc2I)CC1`, the INHIBITION amounted to 50%.

Consider `COc1ccccc1C(NCc1ccc(SC)cc1)c1nccn1C` (stereo not drawn), for which the INHIBITION is on record as 69.7%.

On to `O=C(O)CCC(=O)N1CCN(CC2CC2)c2ncccc2C1`, for which the INHIBITION was -23.3%.

In the case of `COc1cccc(CN2C[C@@H]3COC[C@]3(COCc3ccccn3)C2)c1`, the INHIBITION is reported as 61%.

`CN1CCCC1CNC(=O)CCCOc1ccc(F)cc1` (stereo not drawn): the INHIBITION is recorded as 48.7%.

Regarding `O=C(c1ccncc1)N1CCC2(CC1)CCN(C(=O)c1cccnc1)C2`, the INHIBITION is -57.2%.

With `CSc1ccc(-c2noc(CN(CC(C)C)CC(C)C)n2)cc1`, the INHIBITION is -63.5%.

On to `O=C(NCCNC1CCCC1)c1cccs1`, for which the INHIBITION was -54.1%.

Regarding `COCCN(Cc1sccc1C)C(=O)C1CCN(C(C)C)CC1`, the INHIBITION came out at 57.7%.

Turning to `CN(C)CC1CSCCCN1C(=O)c1ccc(-n2cccc2)cc1` (stereo not drawn), the INHIBITION was found to be 63%.

Regarding `COc1ncccc1CN1C[C@H]2C[C@@H](C(=O)NCC3CC3)N(C)[C@H]2C1`, the INHIBITION came to 51.2%.

Take `CCN1C[C@@H]2[C@@H](OC)CCN(S(=O)(=O)c3ccccc3)[C@@H]2C1`: the INHIBITION is on record as 33.8%.

For the molecule `Cn1cncc1CN1CCCC1c1cncc(Oc2ccc(F)cc2)n1` (stereo not drawn), the INHIBITION is -32.7%.

As to `CNC(=O)COc1ccccc1CNC1CCc2ncnn2C1` (stereo not drawn), the INHIBITION is listed as -40.5%.

For `Cc1ccc(S(=O)(=O)N2CCc3nc(C4CCNCC4)ncc3C2)cc1`, the INHIBITION is on record as -51.4%.

In the case of `Cc1nc(CN2CC(Cc3ccccc3)CC2=O)no1` (stereo not drawn), the INHIBITION is -37.6%.

For `Cc1ccc(-n2ncc(C(=O)NC3CCCCC3)c2N)cc1`, the INHIBITION is given as -125%.

On to `CCn1cncc1CNC(=O)c1ccc(C2CCCN2C(=O)COC)s1` (stereo not drawn), for which the INHIBITION was -32.8%.

Turning to `Cc1ccc(N2CCCC(NCc3nc(C)c(C)o3)C2)nn1` (stereo not drawn), the INHIBITION is listed as -26.7%.

For `CC(C)Cc1ncc2c(n1)CN(c1cc(NCCO)nc(N)n1)C2`, the INHIBITION is -42.2%.

Turning to `CC(NC(=O)NCCCN(C)S(C)(=O)=O)c1ccc(F)cc1` (stereo not drawn), the INHIBITION is -109%.

As to `COc1ccc(C2(C(=O)NC3CCc4nccn4C3)CCCC2)cc1` (stereo not drawn), the INHIBITION is on record as 47.5%.

For `O=C(CN1CCOC(Cn2cccn2)C1)NCc1ccco1` (stereo not drawn), the INHIBITION is given as -88.2%.

As for `Cc1cnn(CC(C)NCc2ccc(OCC(N)=O)cc2)c1` (stereo not drawn), the INHIBITION was -49.9%.
